Many of the other results were omitted from the sample, so hits are more common in it than they were.
Shiga toxin inh = blocks Shiga toxin action in Vero cells. Vero cells, Shiga toxin protein synthesis inhibition reporter. AID 2315. inhibition, % at 38.7 µM. actives 9.2% (n = 290,000); in the data active means inhibition mostly above about 28%, no sharp cut-off; inactive means mostly below about 43%; further: 0% is about no effect
CHX counter = counter-screen for Shiga toxin inhibitors: cycloheximide protein synthesis inhibition; cell reporter, cycloheximide protein synthesis inhibition counterscreen; max response, %; actives 12% (n = 300,000); AID 2314; in the data active means max response mostly above about 13%, no sharp cut-off; inactive means mostly below about 14%; further: read at 38.3 µM for the half of the compounds with a filed dose; 0% is about no effect
Marburg entry inh = inhibitors of Marburg virus binding or cell entry | AID 540276 | actives 1.8% (n = 300,000) | Potency, µM (titrated, usually from 37.8 µM), without a hit: at the top dose activity change, negative = inhibition, hits mostly inhibitors | Marburg virus pseudotyped entry inhibition, cell reporter; calls by dose curve; tested in HEK293 cells; further: potency means the concentration at half of the fitted maximal effect; on the % scale 0 is the no-effect control and ±100 the full control effect
LASV entry inh = inhibitors of Lassa virus binding or cell entry. actives 1.2% (n = 300,000). Potency, µM (top dose mostly 37.9 µM), inactives show at the top dose activity change, negative = inhibition, usual class: inhibitors. AID 540256. Lassa virus pseudotype entry inhibition, cell reporter; calls by dose curve; tested in HEK293 cells; further: potency means the concentration at half of the fitted maximal effect; on the % scale 0 is the no-effect control and ±100 the full control effect; nearly all actives have a fitted effect of over 50% in size
AMA1-RON2 inh = AMA1-RON2 (P. falciparum) interaction inhibition; AlphaScreen AMA1-biotinylated RON2 peptide binding; Potency, µM (series often up to 58.2 µM), inactives show at the top dose activity change, negative = inhibition, hits mostly inhibitors; actives 0.2% (n = 360,000); active means well fitted inhibition curve with a large enough effect; inconclusive means small, poorly fitted or top-dose-only effect; inactive means no such curve, though single readings can be large or run the other way;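 further: potency means the concentration at half of the fitted maximal effect; 0% = vehicle wells and -100% = peptide control; nearly all actives have a fitted effect of over 45% in size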
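AMA1 (3D7) with his tag at 25 nM final met compounds first, then biotinylated RON2 peptide at 25 nM; detection used donor plus acceptor beads, 10 µg/mL apiece, read by AlphaScreen after 30 min at room temperature.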
Active calls of the source: *; i = inactive; ? = inconclusive; · = no result given; + = active, no number; [ ] = dose if it differs, or a comment.

SMILES	Shiga toxin inh	CHX counter	Marburg entry inh	LASV entry inh	AMA1-RON2 inh
CCOCCCNCc1cc(Cl)cc(Cl)c1OCC	-11	-6	·	·	-1%
Cc1occc1-c1nc(-c2ccccn2)no1	68*	26*	11µM*	?	-6%
O=C(CCCN1C(=O)c2cccc3cccc(c23)C1=O)N1CCN(c2ccccc2O)CC1	-3	-3	?	7.9µM*	-9%
COc1ccc(-c2cc(C(=O)c3c(N)n(C)c(=O)n(C)c3=O)c3ccccc3n2)cc1OC	14	25*	·	·	0%
COC(=O)C1=C(C)NC(C)=C(C(=O)OCC2CCCO2)C1c1ccc(Cl)c([N+](=O)[O-])c1 (centres undefined)	-9	5	·	·	·
C/C(CC(=O)Nc1ccccn1)=N\NC(=O)C(=O)Nc1cccc(C)c1	15	-1	-19%	-2%	138%
COc1cc(OC)cc(C(=O)N[C@H](C(=O)OCc2cc(=O)oc3cc(C)ccc23)C(C)C)c1	12	-2	?	-1%	-8%
O=C(c1cc(-c2cccc(Cl)c2)on1)N1CCc2ccccc2C1	-7	-1	-14%[46.1 µM]	-11%	2%
CCC(=O)Nc1ccc(C(=O)COC(=O)Cc2ccsc2)cc1	·	·	·	·	-1%
O=C(Nc1ccc(Cl)cc1)Nc1csc([N+](=O)[O-])c1	100*	30*	?	?	-15%
COc1c2c(c(OC)c3ccccc13)[C@]1(OC2)O[C@H](CCO)C[C@H](O)[C@H]1O	·	·	·	·	4%
Cc1cccc(NC(=O)/C(C#N)=C/c2ccc(F)cc2)n1	-4	6	·	·	7%
N#CC1=C(N)Oc2c(ccc3ccccc23)C1c1cccs1 (centres undefined)	48*	23*	?	?	83%
CN(Cc1ccon1)C(=O)CCc1nnc(Cc2ccc(-c3ccccc3)cc2)o1	37*	24*	-8%[46.1 µM]	?	-12%
Cc1nn(-c2ccccc2)c2c1C(c1cccs1)C(C#N)=C(N)O2 (centres undefined)	-3	9	9%[46.1 µM]	22%	?
Clc1cccc(N2CCN(c3ncnc4c3nc3n4CCCCC3)CC2)c1	·	·	2.8µM*	?	·
COCCCNC(=O)c1cccc2c(-c3cccc(C(N)=O)c3)coc12	·	·	·	·	51%
C(=N\n1cnnc1)/c1ccc(N2CCOCC2)cc1	3	1	24%	-5%	7%
COc1ccc(C(C#N)=C2C=C(Cl)C(=NO)C=C2Cl)cc1	·	·	·	·	22µM*
COc1ccc(-c2csc(N)n2)cc1	58*	37*	?	-21%	2%
O=S1(=O)N=C(N/N=C/c2ccccn2)c2ccccc21	-14	-1	-2%	?	-14%
Cc1ccc(O)c(CCc2ccc(O)cc2)n1	9	8	9%[46.1 µM]	20%[46.1 µM]	4%
c1ccc(OCCOc2cccc3cccnc23)cc1	68*	33*	0%	-1%	1%
CSc1nnc(CCNC(=O)OC(C)(C)C)o1	54*	13	·	·	-5%
O=C(C[n+]1cccc(CO)c1)Nc1nc2ccccc2s1	41	34*	·	·	-1%
SMILES	Shiga toxin inh	CHX counter	Marburg entry inh	LASV entry inh	AMA1-RON2 inh
Cc1ccc(NC(=O)Nc2ccc3c(c2)OCO3)c(OC(F)F)c1	103*	48*	-22%	-24%	-13%
N=c1oc2ccccc2cc1-c1nc2ccccc2c(=O)[nH]1	60*	14	·	·	5%
COC(=O)c1ccc(NC(=S)Nc2ccccc2)cc1	-33	8	-7%	-2%	-4%
CCOc1ccc2nc(N3CCC(C(=O)N4CCN(c5ncccn5)CC4)CC3)sc2c1	39	26*	·	·	-3%
O=C(O)c1cccnc1Nc1ccc(Cl)cc1	101*	27*	?	?	-1%
CCOC(=O)c1ccc(NC(=O)COc2ccccc2CNC2CCCC2)cc1	2	-1	8.9µM*	?	19%
Cc1ccc(OCC(=O)NCC2(N(C)C)CCCCC2)cc1C	·	·	-24%[46.1 µM]	-6%[46.1 µM]	·
CCOC(=O)N/N=C\c1ccc(C)s1	68*	29*	27%	4%	0%
COCCCn1c(SCC(=O)Nc2ccc(C(C)=O)cc2)nc2ccccc2c1=O	80*	45*	16%	20%	-13%
C#CC(C)(C)NC(=O)c1ccc(-c2ccccc2F)cc1	64*	30*	?	4%	-11%
COc1cccc(C2C(C(=O)Nc3cccnc3)=C(C)Nc3nc(SCc4ccccc4)nn32)c1 (centres undefined)	·	·	25%[46.1 µM]	-25%[46.1 µM]	·
Cc1cc(-c2nnc(CCC(=O)N3CCN(Cc4cccc(F)c4)CC3)o2)c(C)o1	42*	19*	20%[46.1 µM]	?	-6%
COc1cccc(/C=N/Nc2nnc(C)n2N)c1O	19	17	?	9%[46.1 µM]	93%
Cc1nn(-c2ccccn2)c2c1-c1nc(N3CCOCC3)ncc1CC2	-6	6	-11%	-20%	-2%
O=C(CCC(=O)N1CC2CCCN2c2ccccc21)NCc1ccccc1 (centres undefined)	·	·	·	7%[46.1 µM]	·
COC(=O)CCc1sc(Nc2ccc(OC)cc2)nc1-c1ccc(OC)cc1	·	·	4%[46.1 µM]	?	·
CC(C)(C)c1ccc(OCc2ccc(C(=O)NCc3cccnc3)o2)cc1	176*	45*	·	·	-6%
O/N=C/c1ccccc1OCc1ccccc1Cl	-9	-3	22%	-12%	12%
S=C(NCc1ccco1)Nc1ccc(Br)cc1Cl	28	18*	-15%[46.1 µM]	8%	41%
O=C(N/N=C/c1ccc2c(c1)OCO2)C(O)c1ccccc1 (centres undefined)	54*	59*	?	?	-9%[11.6 µM]
CCOC(=O)c1sc(N)nc1C(F)(F)F	·	·	10%[46.1 µM]	20%[46.1 µM]	-2%
COc1ccc(CNC(=O)C/C(C)=N/NC(=O)C(c2ccccc2)c2ccccc2)cc1	12	-1	24%[46.1 µM]	-9%	53%
CS(=O)(=O)n1nc(-c2ccc(Cl)cc2)nc1N	20*	20*	-11%[46.1 µM]	16%	9%
O=C(NC(=O)N1CCCc2ccccc21)c1ccccc1	-2	8	4%[46.1 µM]	-11%	5%
O=C(NNC(=O)c1cc(Br)c(Br)s1)c1ccncc1	·	·	?	13%	52%
SMILES	Shiga toxin inh	CHX counter	Marburg entry inh	LASV entry inh	AMA1-RON2 inh
COc1cccc(/C=C2\SC(=S)N(CCC(=O)NCCc3ccc(O)cc3)C2=O)c1	16	9	?	?	-8%
Cc1cccc(OCCOCCSc2ncccn2)c1	41	10*	?	?	7%
Cc1cc(=O)oc2cc3c(cc12)CCCN3	27	19*	3%	·	71%
CCC(C)[C@H](NC(=O)N1CCCCCC1)C(=O)OC (some centres undefined)	-8	-2	·	·	5%
CC(=O)Nc1cc(-c2cccnc2)cn2c(-c3cccc(C(F)(F)F)c3)cnc12	·	·	·	·	18%
C=C(C)C(=O)OCCOC(=O)C(=C)C	10	1	·	·	·
CCCN1C2CCCC1CC(NC(=O)c1ccc(C(C)(C)C)cc1)C2 (centres undefined)	81	13*	·	·	13%

Compound activity deposited in PubChem BioAssay by National Center for Advancing Translational Sciences (NCATS).
